This is one part of a sample in which hits are shown more often than they occur.
KDM5B inhibitor = Primary screen for KDM5B Histone Demethylases FDH-coupled qHTS; KDM5B demethylase, FDH-coupled NADH fluorescence (FDH is formaldehyde dehydrogenase); Potency, µM (series often up to 57.7 µM), most hits filed as inhibitors; 220,000 compounds, 2.6% hits; active means well fitted inhibition curve with a large enough effect; further: nearly all actives have a fitted effect of over 70% in size
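qHTS format, multiple compound concentrations. Buffer 50 mM HEPES pH 7.5/0.01% Tween-20; 200 nM KDM5BΔAP final; 10 min compound preincubation; substrate-mix levels 12.5 µM peptide, 25 µM α-KG, 0.25 mM NAD⁺; 30 min RT; ΔRFU.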
Each line names hits and unclear results; the compound was inactive in the other large screens.

Cn1cccc1C(=O)N1CCC(C(=O)N2CCCCCCNC(=O)CC2)CC1	none
COc1ccc(-n2nc3n(c2=O)CCN(Cc2ccccc2)C3)cc1	none
CC(C)CCNC(=O)CSc1nc2ccsc2c(=O)n1Cc1ccccc1	none
O=C(CCc1cc2n(n1)CCCNC2)N1CCCC(c2nnc3ccccn23)C1 (stereo not drawn)	KDM5B inhibitor 11µM
CCc1nnc(NC(=O)Cc2coc3cc(C)c(C(C)C)cc23)s1	none
COC(=O)c1cc(C)nc2c1c(=O)n(Cc1nc(-c3cccc(OC)c3OC)oc1C)c(=O)n2C	none
CN(C)C[C@@H]1CN(c2ccncn2)C[C@H]1NC(=O)c1ccc2ncccc2c1	none
Cc1nnc(-c2cc(-c3ccsc3)ccn2)n1-c1ccccc1	none
CC(=O)N/C(=C/c1ccccc1)C(=O)OC(C(N)=O)c1ccccc1 (stereo not drawn)	none
Cc1ccc(NCCC(=O)c2cc3ccccc3o2)cc1Cl	none
CN(C)CCC1CCNCC1	none
COc1ccc(-c2nc3c(c(-c4ccccc4)n2)CN(C(=O)C(C)(C)C)CC3)cc1	none
Cc1ccc(-c2cc3c(=O)n(CCNC(=O)c4ccc(Cl)cc4)ccn3n2)c(C)c1	none
O=C(NC1CCN(c2cc(-c3cccs3)[nH]n2)CC1)c1ccccc1F	none
O=C(NCCC(=O)N1CCCC1)c1ccc2c(c1)CCC2	none
Cc1ccc(-c2n[nH]c(=O)c3ccccc23)cc1S(=O)(=O)N1CCCC1	none
O=C(Nc1cccc(Br)c1)C1CCN(c2cc(C(F)(F)F)ncn2)CC1	none
COc1ccc(CNC(=O)c2cnc3cc(C)ccn3c2=O)cc1	none
O=C(O)c1ccc(CN2CCC[C@H]2c2nc(-c3ccc(-n4ccnc4)nc3)no2)cc1	none
Cc1ccc(-c2noc(-c3cc4cc(Cl)ccc4oc3=O)n2)cc1	none
CCCNC(=O)CNC(=O)CCC1CCCC1	none
O=C(NCCc1ccncc1)C1c2ccccc2C(=O)N(C2CCCCC2)C12CCCCC2 (stereo not drawn)	none
CC1=C[C@@H](CNC(=O)c2ccccc2)[C@H](C(C)C)C[C@H]1Cc1nnc(-c2cncn2C)o1	none
CCOC(=O)/C(C#N)=C1\SCC(C#N)S1 (stereo not drawn)	none
Cc1cccc(C)c1-n1nnnc1C1(Nc2ccc3c(c2)OCCO3)CCCC1	none
Cc1cccc(O[C@H]2COCCN(Cc3cnn(C)c3)C2)n1	none
CC(C)CCNC(=O)Cn1ccn2nc3c(c2c1=O)CCCC3	KDM5B inhibitor 20µM
CCC(C)NC(=O)CSc1cc(C)c2ccccc2n1 (stereo not drawn)	none
O=[N+]([O-])c1ccc(/C=N/N=C(c2ccccc2)c2ccccc2)cc1	none
Cn1ccc2ccc(-c3nc(C4CCOC4)no3)cc21 (stereo not drawn)	none
CC(C)n1ncc2cc(C(=O)NCc3ccc(OCC(F)(F)F)cc3)cnc21	none
COc1cc(C2CC(=O)Nc3nc(C)[nH]c(=O)c32)ccc1OCc1ccccc1Cl (stereo not drawn)	none
CC(=O)Nc1cccc(NC(=O)c2cc3ccccc3n2C)c1	none
Cn1cccc1C(=O)N1CC[C@@H]2CN(S(C)(=O)=O)[C@@H]2C1	none
Cc1cc(C)c2oc(C(=O)NCC(c3cccs3)N3CCOCC3)cc(=O)c2c1 (stereo not drawn)	none
O=C(NC1CCN(c2cc(-c3cccs3)[nH]n2)CC1)c1ccc(F)cc1F	none
COc1cccc2c1OC1(CCN(C(C)=O)CC1)N1N=C(c3ccccc3OC(F)F)CC21 (stereo not drawn)	none
CC(C)NC(=O)c1ccc2c(c1)CCCN2C(=O)c1ccc(Cl)cc1	none
Cc1cc(NS(=O)(=O)c2ccc3c(c2)CN(C(=O)CCC(C)C)CC3)no1	none
O=C(c1ccsc1)N1CCCC2(C1)Nc1cccnc1NC2=NCc1ccccc1 (stereo not drawn)	KDM5B inhibitor 28.2µM
O=C(NC1CCCC1)c1ccc(-c2ccc(N3CCSCC3)nc2)cc1	KDM5B inhibitor 28.2µM
CC(=O)c1cccc(NC(=S)NCCSc2ccc(Cl)cc2)c1	none
Cc1ccc(N2C(=O)CN(S(=O)(=O)c3ccc(C)cc3)CC2(C)C(=O)NCCC(C)C)cc1 (stereo not drawn)	none
CCOc1cc(C(=O)NC2CCN(c3cc(-c4ccc(OC)cc4)[nH]n3)C2)cc(OCC)c1OCC (stereo not drawn)	none
CC(C)Cc1nc2nccc(-c3ccsc3)n2n1	KDM5B inhibitor 28.2µM
O=C(NCCN1CCOCC1)c1ccc(Cl)c(S(=O)(=O)N2CCCCC2)c1	none
CN(C)c1ccc(-c2nnnn2[C@H]2CO[C@H]3[C@@H]2OC[C@@H]3NC(=O)NCc2ccccc2)cc1	none
C=CC[C@H]1CC=C[C@H](CC=C)N1	none
Cc1ccccc1NC(=O)Nc1ccc2nc(N3CCOCC3)cc(C)c2c1	none
O=C(c1ccc(F)cc1)N1C[C@@H](CO)[C@H](c2nc(C3CC3)no2)C1	none
CC(C)CNc1ccc2c(n1)C(C)(C(=O)NC1COC1)CN(Cc1ccccc1)C2 (stereo not drawn)	KDM5B inhibitor 32µM
Cn1cccc1C(=O)N1CCC(Cc2nc(C3CC3)n[nH]2)C1 (stereo not drawn)	none
COc1cc(C)c2c(c1C)C[C@H](C(C)C(=O)NCc1ccco1)CC2 (stereo partly drawn)	KDM5B inhibitor 35µM
O=C(NC1CCCCC1)O[C@@H]1CO[C@H]2[C@@H]1OC[C@@H]2Nc1nccc(-c2cccs2)n1	KDM5B inhibitor 32µM
Cc1nn2c(c1-c1ccccc1[S+](C)(=O)[O-])N(C(=O)COc1ccccc1)CCC2	none
Cc1noc(C)c1-c1cc2c(c(-c3cnn(C)c3)c1)C(=O)N(C)C2	KDM5B inhibitor 40µM
Cc1c(-c2ccccc2)nc2ccccc2c1C(=O)N1CCCC1	none
N#Cc1ccc(CN2CCCCCCNC(=O)[C@@H]3C[C@@H](C(=O)N4CCc5ccccc5C4)C[C@@H]32)cc1	KDM5B inhibitor 25µM
Cc1ccc(-c2cc3c(=O)n(CCNC(=O)c4cccnc4)ccn3n2)c(C)c1	none
CN(C)C[C@@H]1CN(c2ncccn2)C[C@H]1NC(=O)Cc1ccsc1	KDM5B inhibitor 22µM
CN1CCN(c2nc3c(S(=O)(=O)c4ccccc4)nnn3c3ccsc23)CC1	none
CC1(O)CCCN(c2ncc(C(C)(C)C(=O)O)c(N3CCOCC3)n2)C1 (stereo not drawn)	none
O=C1/C(=C/c2ccc(Br)cc2F)Cc2ccccc21	none
CC(=O)Nc1ccc(S(=O)(=O)N[C@H]2CO[C@H]3[C@@H]2OC[C@@H]3Nc2nccc(-c3ccco3)n2)cc1	KDM5B inhibitor 22µM
O=C(c1ccccc1)N1Cc2ccccc2CC2(CCCN2Cc2cccnc2)C1 (stereo not drawn)	none
Cc1ccc(CN2CCC[C@H]2c2nc(-c3ccc(OC4CCCCC4)nc3)no2)cc1	none
O=C(NC1CCCCC1)C1CCN(C2=NS(=O)(=O)c3ccccc32)CC1	none
COc1ccc(C2=NOC(Cc3cc(OC)c4c(c3OC)OCO4)C2)cc1 (stereo not drawn)	none
Cc1ccc(-c2noc(-c3nc(-c4cccnc4)no3)n2)cc1	none
O=C(c1cccnc1)N1C[C@@H]2OCC(=O)N(CC3CCCCC3)[C@@H]2C1	none
Cc1cn2nc(C(=O)Nc3ccc(OC(F)(F)F)cc3)cc2c(N2CCSCC2)n1	KDM5B inhibitor 25.1µM
O=C(c1ccc(F)c(F)c1)N(C1CCCCC1)C1CCCCC1	none
CNC(=O)[C@@H]1CN(C(=O)C2(c3ccc(OC)cc3)CC2)C[C@H]1CO	none
COc1ccc(NC(=O)C2(C)CCc3cnc(N4CCOCC4)nc32)cc1 (stereo not drawn)	KDM5B inhibitor 40µM
CCCC(=O)N1Cc2ccccc2CC2(CCCCN2CC)C1 (stereo not drawn)	KDM5B inhibitor 56.2µM
Cc1ccc(C(=O)NNC(=S)Nc2ccccc2)cc1	none
